From PubChem BioAssay (EPA / NIEHS)
Where “and” joins values, the source holds several entries; their conditions need not be identical. Equal values may be shown once. Records with an inconclusive call do not appear. Some compounds were tested as several samples or in several runs, with calls that do not always agree. Calls of active or inactive are those of the source. How the source made its calls, unless noted: active means hit-call score of the fitted dose curve at least 0.9, where 1 is the maximum; inactive means score below 0.9.

What was measured:
[1] = target: Glucocorticoid receptor (Homo sapiens) (UniProt P04150); assay: ATG_GR_TRANS: Attagene TRANS-FACTORIAL HepG2 Assay for human Glucocorticoid Receptor (GR) (AID 2282978; active means hit-call score of the fitted dose curve at least 0.9, where 1 is the maximum;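 further: activators score as hits since higher reporter transcript over DMSO is fitted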); details: HepG2 Attagene TRANS GR reporter, mRNA transcription
Sequence of Glucocorticoid receptor (Homo sapiens) (P04150 whole entry, looked up, the tested form may be a part): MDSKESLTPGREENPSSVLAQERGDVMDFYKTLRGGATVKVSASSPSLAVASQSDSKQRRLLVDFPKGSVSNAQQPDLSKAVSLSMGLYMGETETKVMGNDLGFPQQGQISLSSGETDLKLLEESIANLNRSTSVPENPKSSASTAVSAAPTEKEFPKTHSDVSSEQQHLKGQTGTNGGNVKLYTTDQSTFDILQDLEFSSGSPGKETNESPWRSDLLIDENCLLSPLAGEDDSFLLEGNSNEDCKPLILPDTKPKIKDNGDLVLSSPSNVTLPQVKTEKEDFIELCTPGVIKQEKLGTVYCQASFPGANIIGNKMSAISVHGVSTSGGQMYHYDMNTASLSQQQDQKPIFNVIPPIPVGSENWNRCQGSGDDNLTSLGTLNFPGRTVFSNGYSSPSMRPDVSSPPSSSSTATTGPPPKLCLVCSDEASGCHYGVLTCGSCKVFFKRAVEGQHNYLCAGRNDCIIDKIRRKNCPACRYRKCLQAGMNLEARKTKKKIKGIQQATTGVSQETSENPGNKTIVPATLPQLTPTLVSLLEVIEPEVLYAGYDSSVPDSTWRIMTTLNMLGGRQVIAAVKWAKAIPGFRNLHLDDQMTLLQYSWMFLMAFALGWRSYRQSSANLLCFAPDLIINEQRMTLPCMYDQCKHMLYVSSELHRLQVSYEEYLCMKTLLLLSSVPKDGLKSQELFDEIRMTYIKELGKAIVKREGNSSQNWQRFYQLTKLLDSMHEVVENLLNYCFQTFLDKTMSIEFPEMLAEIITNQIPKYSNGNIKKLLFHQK
In short: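 Fluorescent capillary-electrophoresis quantitation of reporter mRNA is the readout, taken 24 h after dosing human HepG2 cells carrying transiently transfected GAL4-UAS reporter units activated by chimeric NR-GAL4 fusions; activity scored as induction over DMSO.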

[2] = target: Bile acid receptor (Homo sapiens) (UniProt Q96RI1); assay: ATG_FXR_TRANS: Attagene TRANS-FACTORIAL HepG2 Assay for Farnesoid X Receptor (FXR) (AID 2282979; active means hit-call score of the fitted dose curve at least 0.9, where 1 is the maximum;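 further: hits raise reporter mRNA above DMSO so AC50 marks FXR activation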); details: HepG2 Attagene TRANS FXR-GAL4 reporter transcription
Sequence of Bile acid receptor (Homo sapiens) (Q96RI1 whole entry, looked up, the tested form may be a part): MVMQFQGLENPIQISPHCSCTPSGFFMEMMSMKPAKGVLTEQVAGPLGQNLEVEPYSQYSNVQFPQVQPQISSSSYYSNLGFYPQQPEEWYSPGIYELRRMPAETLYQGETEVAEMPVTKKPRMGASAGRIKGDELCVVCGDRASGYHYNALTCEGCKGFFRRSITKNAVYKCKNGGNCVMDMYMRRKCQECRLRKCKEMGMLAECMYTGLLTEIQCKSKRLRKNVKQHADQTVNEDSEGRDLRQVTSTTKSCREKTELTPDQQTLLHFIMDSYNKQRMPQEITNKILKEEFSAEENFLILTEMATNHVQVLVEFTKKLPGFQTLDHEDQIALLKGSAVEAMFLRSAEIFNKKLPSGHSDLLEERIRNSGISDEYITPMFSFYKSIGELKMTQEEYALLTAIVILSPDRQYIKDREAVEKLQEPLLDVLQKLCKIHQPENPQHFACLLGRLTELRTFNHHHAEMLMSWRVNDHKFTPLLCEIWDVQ
In short: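 Reporter transcripts from transfected HepG2 cells were measured 24 h after dosing, using RT-PCR with capillary electrophoresis of 6-FAM-labelled fragments. The read-out reflects activity of exogenous FXR-Gal4 chimera on GAL4-UAS units, with induction relative to DMSO.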

[3] = ATG_M_06_TRANS: Attagene TRANS-FACTORIAL HepG2 Assay for M06 Transcription Factor (Internal Marker) (AID 2282983; active means hit-call score of the fitted dose curve at least 0.9, where 1 is the maximum); details: HepG2 Attagene TRANS M06 internal marker reporter
In short: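 Background-control reporter readout: after 24 h chemical exposure of transiently transfected HepG2 (GAL4-UAS reporter units), mRNA quantified by RT-PCR with fluorescent labeling and capillary electrophoresis. Gain-of-signal fitting against DMSO baseline.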

[4] = ATG_M_32_TRANS: Attagene TRANS-FACTORIAL HepG2 Assay for M32 Transcription Factor (Internal Marker) (AID 2282984; active means hit-call score of the fitted dose curve at least 0.9, where 1 is the maximum); details: HepG2 Attagene TRANS M32 internal marker reporter
In short: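 Internal background reporter in transfected HepG2: after 24 h chemical exposure, RNA reverse-transcribed, reporter cDNA amplified, fluorescently labelled and HpaI-cut, then sized by capillary electrophoresis. Gain of signal fitted against DMSO control.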

[5] = target: Transcriptional activator Myb (Homo sapiens) (UniProt P10242); assay: ATG_Myb_CIS: Attagene CIS-FACTORIAL HepG2 Assay for human Myeloblastosis (Myb) Proto-Oncogene Transcription Factor (AID 2282986); details: HepG2 Attagene CIS-FACTORIAL Myb reporter transcription; actives raise or lower the signal
Sequence of Transcriptional activator Myb (Homo sapiens) (P10242 whole entry, looked up): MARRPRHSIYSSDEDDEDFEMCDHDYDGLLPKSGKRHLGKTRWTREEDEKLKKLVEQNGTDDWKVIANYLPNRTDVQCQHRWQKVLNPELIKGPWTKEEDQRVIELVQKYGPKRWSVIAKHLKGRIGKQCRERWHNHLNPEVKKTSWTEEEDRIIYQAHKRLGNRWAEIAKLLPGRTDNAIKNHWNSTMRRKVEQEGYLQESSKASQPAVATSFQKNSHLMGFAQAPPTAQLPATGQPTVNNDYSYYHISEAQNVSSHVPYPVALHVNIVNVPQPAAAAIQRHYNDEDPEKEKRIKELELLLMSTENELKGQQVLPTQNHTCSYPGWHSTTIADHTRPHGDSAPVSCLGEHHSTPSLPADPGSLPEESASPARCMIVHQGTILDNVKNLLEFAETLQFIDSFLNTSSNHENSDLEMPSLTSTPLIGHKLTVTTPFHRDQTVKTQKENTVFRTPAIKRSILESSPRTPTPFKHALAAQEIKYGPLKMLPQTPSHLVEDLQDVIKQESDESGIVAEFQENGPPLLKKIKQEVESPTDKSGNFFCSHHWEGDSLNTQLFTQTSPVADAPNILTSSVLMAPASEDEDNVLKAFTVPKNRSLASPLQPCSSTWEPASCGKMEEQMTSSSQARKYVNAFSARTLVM
In short: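 Reporter transcript levels, quantified by fluorescent RT-PCR and capillary electrophoresis, serve as the read-out. Transfected HepG2 cells carrying cis-promoter reporter units are dosed for 24 hours, and curves are fitted bidirectionally against DMSO controls.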

[6] = target: Nuclear respiratory factor 1 (Homo sapiens) (UniProt Q16656); assay: ATG_NRF1_CIS: Attagene CIS-FACTORIAL HepG2 Assay for human Nuclear Respiratory Factor 1 (NRF1) Orphan Gene (AID 2282987); details: HepG2 NRF1 cis-element reporter, Attagene multiplex; actives raise or lower the signal
Sequence of Nuclear respiratory factor 1 (Homo sapiens) (Q16656 whole entry, looked up): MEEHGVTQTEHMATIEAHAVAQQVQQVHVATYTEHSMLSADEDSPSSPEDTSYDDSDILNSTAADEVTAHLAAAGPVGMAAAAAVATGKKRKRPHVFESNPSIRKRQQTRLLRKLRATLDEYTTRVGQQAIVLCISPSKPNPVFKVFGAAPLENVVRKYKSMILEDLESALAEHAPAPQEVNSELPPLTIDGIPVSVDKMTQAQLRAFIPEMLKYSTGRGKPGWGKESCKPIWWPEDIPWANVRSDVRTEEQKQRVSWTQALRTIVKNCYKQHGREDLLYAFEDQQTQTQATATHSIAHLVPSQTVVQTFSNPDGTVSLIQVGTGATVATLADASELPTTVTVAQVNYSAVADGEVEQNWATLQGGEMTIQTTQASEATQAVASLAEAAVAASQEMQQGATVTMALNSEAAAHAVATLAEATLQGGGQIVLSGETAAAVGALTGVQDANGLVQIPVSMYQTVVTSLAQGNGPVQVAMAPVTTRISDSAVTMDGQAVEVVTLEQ
In short: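 Multiplexed cis-reporter assay, HepG2 cells, 24 h treatment. Total RNA → oligo(dT) RT → PCR with reporter-specific primers → 6-FAM primer extension → HpaI cut → CE. Bidirectional fit vs DMSO.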

[7] = ATG_NFI_CIS: Attagene CIS-FACTORIAL HepG2 Assay for human Nuclear Factor I (NFI) (AID 2282989); details: HepG2 cis-regulatory reporter, NFI response element transcription; actives raise or lower the signal
In short: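 Transient MRTU transfection of HepG2 → 24 h chemical dosing → total RNA, oligo(dT) RT → PCR, 6-FAM primer extension, HpaI cut → capillary electrophoresis. Endpoint fitted bidirectionally relative to DMSO.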

[8] = target: Myc proto-oncogene protein (Homo sapiens) (UniProt P01106); assay: ATG_Myc_CIS: Attagene CIS-FACTORIAL HepG2 Assay for human Myelocytomatosis (Myc) Proto-Oncogene Transcription Factor (AID 2282990); details: HepG2, Attagene cis-reporter transcription factor activity; actives raise or lower the signal
Sequence of Myc proto-oncogene protein (Homo sapiens) (P01106 whole entry, looked up): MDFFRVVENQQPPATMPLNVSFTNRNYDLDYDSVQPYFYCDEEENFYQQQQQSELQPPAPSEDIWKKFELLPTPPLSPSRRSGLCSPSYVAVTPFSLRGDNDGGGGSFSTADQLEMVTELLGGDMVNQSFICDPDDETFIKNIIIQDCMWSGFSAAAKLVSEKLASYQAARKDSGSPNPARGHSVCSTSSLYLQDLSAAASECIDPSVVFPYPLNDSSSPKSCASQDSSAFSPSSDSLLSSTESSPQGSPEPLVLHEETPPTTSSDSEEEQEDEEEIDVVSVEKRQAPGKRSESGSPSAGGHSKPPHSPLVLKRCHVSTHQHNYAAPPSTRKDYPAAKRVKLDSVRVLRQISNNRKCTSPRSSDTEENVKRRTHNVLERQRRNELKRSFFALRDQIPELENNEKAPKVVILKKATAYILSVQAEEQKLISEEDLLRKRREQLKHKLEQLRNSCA
In short: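 Cells of the HepG2 human liver line bear multiple cis-driven reporter transcription units. Reporter mRNA after 24 h exposure is reverse-transcribed, amplified, labelled and resolved by capillary electrophoresis, with gain- or loss-of-signal fitting relative to DMSO.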

[9] = ATG_NF_kB_CIS: Attagene CIS-FACTORIAL HepG2 Assay for human Nuclear Factor Kappa B (NF-kB) (AID 2282991); details: HepG2 Attagene cis-factorial NF-kB reporter mRNA; actives raise or lower the signal
In short: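 Transient MRTU transfection of human HepG2 liver cells → 24 h chemical exposure → total RNA, oligo(dT) RT → PCR, 6-FAM primer extension, HpaI digest 2 h 37 C → CE fragment analysis. Bidirectional fitting, DMSO negative control.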

[10] = ATG_NRF2_ARE_CIS: Attagene CIS-FACTORIAL HepG2 Assay for human Nuclear Factor Erythroid 2 Related Factor 2 (NFR2) response to Antioxidant Response Elements (ARE) (AID 2282992); details: HepG2 Attagene ARE/NRF2 reporter, transcription factor activity; actives raise or lower the signal
In short: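 Endogenous transcription factor activity read out as reporter transcript levels (RT-PCR plus capillary electrophoresis, fluorescence) in transiently transfected HepG2 cells. Measured at 24 h after dosing; gain or loss of signal fitted versus DMSO.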

[11] = ATG_Oct_MLP_CIS: Attagene CIS-FACTORIAL HepG2 Assay for human Octamer-Binding Transcription Factor (Oct) (AID 2282993); details: HepG2 Attagene cis-factorial Oct reporter, mRNA; actives raise or lower the signal
In short: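 Transient MRTU transfection of HepG2 → 24 h compound treatment → RNA isolation, reverse transcription, PCR → 6-FAM primer extension, HpaI digest → capillary electrophoresis. Activity fitted both directions against DMSO.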

[12] = target: Cellular tumor antigen p53 (Homo sapiens) (UniProt P04637); assay: ATG_p53_CIS: Attagene CIS-FACTORIAL HepG2 Assay for human p53 Transcription Factor (AID 2282994); details: HepG2 p53 cis-element reporter, Attagene mRNA; actives raise or lower the signal
Sequence of Cellular tumor antigen p53 (Homo sapiens) (P04637 whole entry, looked up): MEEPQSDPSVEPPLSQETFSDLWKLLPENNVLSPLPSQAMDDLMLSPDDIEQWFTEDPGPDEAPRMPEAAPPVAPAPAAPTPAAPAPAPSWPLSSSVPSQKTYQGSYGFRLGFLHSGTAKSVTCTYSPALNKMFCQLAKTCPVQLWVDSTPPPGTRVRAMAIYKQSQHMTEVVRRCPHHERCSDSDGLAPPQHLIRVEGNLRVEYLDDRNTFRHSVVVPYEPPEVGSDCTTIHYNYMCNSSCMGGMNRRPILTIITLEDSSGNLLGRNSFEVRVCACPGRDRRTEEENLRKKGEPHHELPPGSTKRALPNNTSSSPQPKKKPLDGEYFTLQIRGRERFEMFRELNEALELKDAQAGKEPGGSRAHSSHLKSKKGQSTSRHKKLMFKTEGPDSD
In short: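 Endogenous p53 activity read in transiently transfected HepG2 from a cis-element-driven reporter transcript after 24 h exposure. RNA reverse-transcribed, PCR-amplified, fluorescently labelled and sized by capillary electrophoresis; gain or loss fitted against DMSO baseline.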

[13] = BSK_3C_uPAR: BioMAP Diversity Plus: 3C Assay for Urokinase-type plasminogen activator receptor (uPAR) Biomarker Activity (AID 2282998); details: BioMAP 3C HUVEC, uPAR biomarker ELISA; actives raise or lower the signal
In short: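 ELISA readout of uPAR on human vascular endothelium (umbilical vein primary cells), taken 24 h after chemical dosing. Increases and decreases are both fitted relative to DMSO vehicle.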

[14] = BSK_3C_VCAM1: BioMAP Diversity Plus: 3C Assay for Vascular cell adhesion molecule 1 (VCAM1) Biomarker Activity (AID 2282999); details: BioMAP 3C HUVEC, VCAM1 ELISA, cytokine-stimulated; actives raise or lower the signal
In short: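 Activity fitted in both directions relative to DMSO, with ELISA measurement of the surface marker on primary HUVEC (3C) at 24 h post-treatment; parallel SRB staining (0.1% SRB, TCA-fixed, 560 nm) flagged overt cytotoxicity.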

[15] = BSK_4H_Eotaxin3: BioMAP Diversity Plus: 4H Assay for Eotaxin 3 Biomarker Activity (AID 2283000); details: primary human endothelial cells (HUVEC); actives raise or lower the signal
In short: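 Human umbilical vein endothelial cells (BSK_4H system) dosed with test chemical; Eotaxin-3 (CCL26) measured by ELISA 24 h after dosing. Bidirectional curve fitting relative to DMSO negative control as baseline.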

[16] = target: Oxysterols receptor LXR-beta (Homo sapiens) (UniProt P55055); assay: ATG_LXRb_TRANS: Attagene TRANS-FACTORIAL HepG2 Assay for human Liver X Receptor beta (LXRb) (AID 2282981; active means hit-call score of the fitted dose curve at least 0.9, where 1 is the maximum); details: HepG2 Attagene TRANS GAL4-LXRb reporter, mRNA
Sequence of Oxysterols receptor LXR-beta (Homo sapiens) (P55055 whole entry, looked up, the tested form may be a part): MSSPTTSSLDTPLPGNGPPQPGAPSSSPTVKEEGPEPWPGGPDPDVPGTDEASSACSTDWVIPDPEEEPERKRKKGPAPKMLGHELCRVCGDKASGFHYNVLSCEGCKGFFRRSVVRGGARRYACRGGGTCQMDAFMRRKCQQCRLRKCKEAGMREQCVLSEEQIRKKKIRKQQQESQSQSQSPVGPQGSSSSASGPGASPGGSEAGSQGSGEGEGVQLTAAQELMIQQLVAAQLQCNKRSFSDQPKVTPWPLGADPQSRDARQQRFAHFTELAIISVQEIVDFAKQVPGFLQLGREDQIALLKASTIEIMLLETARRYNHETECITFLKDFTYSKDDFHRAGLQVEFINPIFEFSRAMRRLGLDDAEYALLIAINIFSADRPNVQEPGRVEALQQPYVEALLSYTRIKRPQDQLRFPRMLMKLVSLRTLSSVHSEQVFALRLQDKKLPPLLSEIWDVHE
In short: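 After 24 h chemical treatment of transfected HepG2 cells carrying exogenous NR-Gal4 chimeras, reporter mRNA was quantified by fluorescent RT-PCR and capillary electrophoresis; activity taken as increase over DMSO controls.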

[17] = target: Hepatocyte nuclear factor 4-alpha (Homo sapiens) (UniProt P41235); assay: ATG_HNF4a_TRANS: Attagene TRANS-FACTORIAL HepG2 Assay for human Hepatocyte Nuclear Factor 4 alpha (HNF4a) (AID 2282982; active means hit-call score of the fitted dose curve at least 0.9, where 1 is the maximum); details: HepG2 HNF4a transactivation reporter, mRNA readout
Sequence of Hepatocyte nuclear factor 4-alpha (Homo sapiens) (P41235 whole entry, looked up, the tested form may be a part): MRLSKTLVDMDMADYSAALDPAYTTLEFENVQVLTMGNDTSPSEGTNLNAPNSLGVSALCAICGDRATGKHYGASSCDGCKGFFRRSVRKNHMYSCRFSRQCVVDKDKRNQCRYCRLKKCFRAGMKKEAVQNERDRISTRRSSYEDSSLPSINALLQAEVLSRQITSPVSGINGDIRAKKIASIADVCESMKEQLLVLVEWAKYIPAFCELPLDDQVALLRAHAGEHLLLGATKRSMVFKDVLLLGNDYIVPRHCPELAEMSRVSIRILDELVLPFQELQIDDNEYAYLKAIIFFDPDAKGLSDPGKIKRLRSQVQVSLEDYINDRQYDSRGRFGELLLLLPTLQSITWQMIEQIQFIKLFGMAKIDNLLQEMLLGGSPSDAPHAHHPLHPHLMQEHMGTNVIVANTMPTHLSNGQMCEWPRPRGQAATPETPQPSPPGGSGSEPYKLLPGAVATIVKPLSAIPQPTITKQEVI
In short: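 Activity of an exogenous HNF4a–Gal4 fusion scored as induced GAL4-UAS reporter transcripts after 24 h chemical exposure of transfected human HepG2 cells. Read-out via RT-PCR with 6-FAM labelling and capillary electrophoresis; rise over DMSO baseline.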

[18] = target: Oxysterols receptor LXR-alpha (Homo sapiens) (UniProt Q13133); assay: ATG_LXRa_TRANS: Attagene TRANS-FACTORIAL HepG2 Assay for human Liver X Receptor alpha (LXRa) (AID 2282980; active means hit-call score of the fitted dose curve at least 0.9, where 1 is the maximum); details: HepG2 Attagene TRANS reporter, LXRa transactivation
Sequence of Oxysterols receptor LXR-alpha (Homo sapiens) (Q13133 whole entry, looked up, the tested form may be a part): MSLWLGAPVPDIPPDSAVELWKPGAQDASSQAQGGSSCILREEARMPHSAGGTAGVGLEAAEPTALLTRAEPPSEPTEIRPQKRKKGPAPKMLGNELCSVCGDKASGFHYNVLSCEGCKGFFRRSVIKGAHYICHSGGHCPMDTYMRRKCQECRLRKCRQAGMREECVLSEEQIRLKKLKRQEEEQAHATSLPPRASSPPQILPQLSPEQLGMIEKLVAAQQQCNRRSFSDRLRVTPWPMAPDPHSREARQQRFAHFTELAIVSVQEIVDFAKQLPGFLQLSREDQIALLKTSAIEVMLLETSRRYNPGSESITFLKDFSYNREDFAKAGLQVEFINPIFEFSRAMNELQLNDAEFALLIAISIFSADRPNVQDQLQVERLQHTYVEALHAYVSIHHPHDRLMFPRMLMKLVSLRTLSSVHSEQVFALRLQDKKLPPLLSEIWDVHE
In short: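 Chemical-induced reporter mRNA measured by RT-PCR with fluorescent labelling and capillary electrophoresis after 24 h dosing of transiently transfected HepG2 cells expressing exogenous NR-Gal4 chimeras; increases scored against DMSO baseline.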

SMILES: CCN(Cc1cccnc1)C(=O)c1cccc(Cl)c1[C@]1(C)C(=O)N(Cc2ccc(OC)cc2OC)c2ccc(Cl)cc21
- outcome [1]: inactive
- AC50 [2]: 2.58 µM (active)
- outcome [3]: inactive
- outcome [4]: inactive
- outcome [5]: inactive
- AC50 [6]: 9.65 µM (active)
- outcome [7]: inactive
- outcome [8]: inactive
- outcome [9]: inactive
- AC50 [10]: 5.87 µM (active)
- AC50 [11]: 2.6 µM (active)
- AC50 [12]: 4.98 µM (active)
- AC50 [13]: 5.85 µM (active)
- AC50 [14]: 7.09 µM (active)
- AC50 [15]: 11.4 µM (active)

SMILES: CC(C)(c1cc(Br)c(O)c(Br)c1)c1cc(Br)c(O)c(Br)c1
- outcome [1]: inactive
- outcome [2]: inactive
- outcome [16]: inactive
- outcome [17]: inactive
- outcome [3]: inactive
- outcome [4]: inactive
- outcome [5]: inactive
- AC50 [6]: 53.3 µM (active)
- outcome [6]: inactive
- AC50 [7]: 57.6 µM (active) and 54.7 µM (active)
- AC50 [8]: 38.2 µM (active)
- outcome [8]: inactive
- outcome [9]: inactive
- AC50 [10]: 55.9 µM (active) and 57.6 µM (active)
- AC50 [11]: 47 µM (active) and 40.3 µM (active)
- AC50 [12]: 22.9 µM (active)
- outcome [12]: inactive
- AC50 [13]: 31.6 µM (active)
- AC50 [14]: 32.1 µM (active)
- AC50 [15]: 30.1 µM (active)

SMILES: O=C(O)Cc1cc(I)c(Oc2ccc(O)c(I)c2)c(I)c1
- outcome [1]: inactive
- outcome [2]: inactive
- outcome [18]: inactive
- outcome [17]: inactive
- outcome [3]: inactive
- outcome [4]: inactive
- outcome [5]: inactive
- AC50 [6]: 159 µM (active)
- outcome [6]: inactive
- outcome [7]: inactive
- outcome [8]: inactive
- outcome [9]: inactive
- AC50 [10]: 70 µM (active) [middle of 4 runs]
- AC50 [11]: 35.7 µM (active) and 100 µM (active)
- outcome [11]: inactive
- AC50 [12]: 25.9 µM (active) and 26.4 µM (active) and 9.57 µM (active)
- outcome [12]: inactive
- outcome [13]: inactive
- outcome [14]: inactive
- AC50 [15]: 31.3 µM (active)
